Screens deposited in PubChem BioAssay by several laboratories.
BoNT F protease: BoNT F light chain protease inhibition. AID 588497. Multiplex microsphere protease cleavage assay, flow cytometry. 360,000 tested, 0.22% active. inhibition, % at 10 µM; in the data active means inhibition above about 35%, passing the limit was not always enough; inconclusive means no clear call, values can overlap the other calls; further: plate controls were buffer without enzyme for full effect and enzyme alone for no effect
BoNT A protease: blocks Botulinum neurotoxin A light chain protease | 360,000 tested, 0.17% active | multiplex microsphere protease substrate cleavage, flow cytometry | inhibition, % at 10 µM; further: plate controls were buffer without enzyme for full effect and enzyme alone for no effect
Autofluor counter: compound fluorescence in toxin protease inhibitor counterscreen | compound autofluorescence counterscreen, microsphere flow cytometry; stronger effect = higher value | fluorescence intensity (concentration not given with the values) | 360,000 tested, 3.1% active | AID 624483; in the data active means fluorescence intensity above about 16000; inconclusive means no clear call, values can overlap the other calls
Anthrax LF inh2: blocks Bacillus anthracis lethal factor protease; P15917; multiplex microsphere protease cleavage assay, LF; inhibition, % at 10 µM; 360,000 tested, 0.12% active; further: plate controls were buffer without enzyme for full effect and enzyme alone for no effect
Target sequence (P15917 whole entry, looked up): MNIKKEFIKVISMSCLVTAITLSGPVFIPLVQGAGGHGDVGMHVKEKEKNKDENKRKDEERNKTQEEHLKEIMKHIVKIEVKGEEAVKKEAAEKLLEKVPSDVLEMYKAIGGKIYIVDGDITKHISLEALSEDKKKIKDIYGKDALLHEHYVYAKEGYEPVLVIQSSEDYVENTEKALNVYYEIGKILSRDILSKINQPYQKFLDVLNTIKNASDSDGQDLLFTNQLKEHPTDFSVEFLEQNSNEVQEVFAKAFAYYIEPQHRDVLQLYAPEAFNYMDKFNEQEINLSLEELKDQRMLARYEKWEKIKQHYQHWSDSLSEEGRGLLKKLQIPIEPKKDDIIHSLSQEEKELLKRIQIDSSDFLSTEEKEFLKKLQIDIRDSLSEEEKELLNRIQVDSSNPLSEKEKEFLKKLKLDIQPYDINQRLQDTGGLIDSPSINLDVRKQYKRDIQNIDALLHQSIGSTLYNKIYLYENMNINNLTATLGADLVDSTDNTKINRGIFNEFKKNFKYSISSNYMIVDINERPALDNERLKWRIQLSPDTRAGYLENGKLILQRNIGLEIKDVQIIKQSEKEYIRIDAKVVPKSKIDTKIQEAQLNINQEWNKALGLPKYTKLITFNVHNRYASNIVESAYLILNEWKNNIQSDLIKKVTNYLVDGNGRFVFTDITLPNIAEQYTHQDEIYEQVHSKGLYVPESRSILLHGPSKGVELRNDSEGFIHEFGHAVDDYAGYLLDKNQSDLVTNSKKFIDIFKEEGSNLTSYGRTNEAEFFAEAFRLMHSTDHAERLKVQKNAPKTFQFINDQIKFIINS
MazEF act: activators of E. coli MazEF toxin-antitoxin RNase | FAM/BHQ RNA-DNA oligo cleavage fluorescence, 5 h | activation, % at 20 µM | 350,000 tested, 0.32% active | AID 504720; in the data active means activation above about 50%
Starred values were filed as active, the others as inactive; ? = inconclusive; / = no result shown. An excerpt weighted towards active compounds, which were near 3.7% of everything screened. Unless noted, no stated cut-off is given here; in the data, active means inhibition above about 30%; inconclusive means no clear call, values can overlap the other calls; inactive means below that.

SMILES	BoNT F protease	BoNT A protease	Autofluor counter	Anthrax LF inh2	MazEF act
COc1cccc(OC)c1OCCCCc1c(C)n[nH]c1C	-3.2	0.3	3161	0.6	1.6
COc1cc2[nH]cc(C(=O)NCc3cccs3)c(=O)c2cc1OC	-6.0	-5.8	17586*	0.5	-8.9
Cc1cnc(NC(=O)CSc2nnc(Cc3ccccc3)n2C)s1	-5.2	-4.4	21335*	-1.4	-1.5
O=C(Nc1ccc(S(=O)(=O)NCCc2ccccc2)cc1)c1ccco1	-0.5	1.0	23096*	-1.6	1.6
O=C(CCS(=O)(=O)Cc1ccccc1)N1CCN(c2ccccc2)CC1	3.8	?	15228	2.7	-1.5
CC1=C(C(=O)c2ccccc2)C(c2cn(-c3ccccc3)nc2-c2ccc(Cl)cc2)NC(=S)N1 (stereo not drawn)	-2.5	2.0	19559*	-4.6	-2.9
CN(C)CCCn1c2c(c(SCC(=O)Nc3nccs3)nc1=O)CCC2	-10.9	0.5	4785	-1.7	-1.3
COc1ccc(C=C2CS(=O)(=O)CC(=Cc3ccc(OC)cc3)C2=O)cc1	-2.7	-0.2	3547	-4.1	7.0
COc1ccc2c(C(=O)NCc3ccc4c(c3)OCO4)c(-c3ccc(S(C)(=O)=O)cc3)sc2c1	2.3	0.1	2879	-9.1	-2.7
COc1ccc(Cl)cc1NC(=O)CSc1nc2[nH]ncc2c(=O)[nH]1	-11.0	-0.6	3178	-1.0	4.8
Cn1c(C(=O)Nc2ccc3c(c2)OCCO3)cc2sccc21	-7.1	-1.8	16792*	-6.5	4.9
COc1cc(NC(=O)C2(C)CCCN2C)cc(OC)c1OC (stereo not drawn)	0.4	0.1	3011	2.1	/
Cc1ccc(S(=O)(=O)N2C[C@H]3[C@H]4C(=O)N(C)C(=O)[C@H]4CC(=O)[C@H]3[C@@H]2c2ccccc2Cl)cc1	7.4	-0.3	6277	7.1	/
CC(C)c1ccc([C@@H]2O[C@H](C)CC3=C2C(=O)OC(C)(C)O3)cc1	-0.1	1.4	5346	-0.8	/
Cc1ccc(C(=O)NCC(=O)OCC(=O)Nc2ccc(Cl)cc2C(F)(F)F)cc1C	38.3*	5.0	2860	-0.5	3.9
COc1ccc(-c2c[n+]3c4n2CCCCC4=C(c2ccc(Br)cc2)C3)cc1	-15.8	?	22490*	1.9	14.5
Cc1ccc(NC(=O)CN2CCN(C(=O)C3CC3)CC2)c(F)c1	-4.7	-0.2	2659	8.9	7.7
COc1ccc(CCN2C(=O)CCC2(C)C(=O)NC2CCCC2)cc1OC (stereo not drawn)	-10.5	-0.7	4572	0.7	6.7
CCCCNS(=O)(=O)c1cccc(NC(=O)[C@H]2C[C@H](O)[C@@H](CO)O2)c1	-3.9	-0.5	3749	-2.0	/
CSc1ccccc1C(=O)NCc1ccc2c(c1)OCO2	-1.5	0.8	20402*	-2.1	-0.9
Cc1ccc(C(=O)NCc2ccco2)cc1Br	5.7	?	14302	-3.9	-3.4
O=C1CN(C(=O)c2ccccc2C(=O)O)c2ccccc2N1	-1.1	-1.7	3318	-8.7	14.0
COc1ccc(C(=O)Nc2nc3ccccc3[nH]2)cc1OC	-12.3	-4.2	21383*	-2.5	-0.7
CC(=O)Nc1ccc(S(=O)(=O)NCCc2ccc(S(N)(=O)=O)cc2)cc1	5.9	0.2	6434	-3.8	3.9
Cc1ccc(CNS(=O)(=O)c2ccc3c(c2)C(C)(C)C(=O)N3C)cc1	0.9	-0.1	6055	-4.5	1.1
SMILES	BoNT F protease	BoNT A protease	Autofluor counter	Anthrax LF inh2	MazEF act
CN(CC(=O)Nc1ccc(F)c(F)c1F)C(=O)C1CCN(C(=O)Nc2ccccc2)CC1	2.7	3.7	4626	1.7	0.0
O=Cc1ccc(Sc2nnc(-c3ccccc3)o2)c([N+](=O)[O-])c1	4.1	?	19318*	-7.1	1.6
CCCCn1c(=N)n(CC(O)COc2cccc(C)c2)c2ccccc21 (stereo not drawn)	-5.6	-2.6	23566*	-3.5	27.1
O=C(O)CCCC(=O)Nc1ccc(Br)cc1	0.1	0.2	23089*	-1.0	-2.1
O=C1c2ccccc2C(=O)N1CCC#C/C=C1\c2ccccc2C(=O)N1c1ccccc1	4.2	0.3	3442	-1.0	-16.4
CC1(C(=O)NCc2ccc3c(c2)OCO3)CCN1Cc1csc2ccccc12 (stereo not drawn)	-0.8	0.1	3329	0.7	/
